# Screening data (PubChem)
# In the library only some 2.1% were active in any assay of this set; here they are far more common.
# PrPC surface inh = cell surface PrPC inhibition, primary TR-FRET screen | inhibition, % at 13.8 µM | P04156 | 0.43% of 370,000 active | TR-FRET read-out; in the data active = inhibition above about 24%; also: 0% = median of the test wells and 100% = reference compound wells
# PfHsp40 rescue = compounds rescuing yeast from Plasmodium falciparum HSP40 toxicity; S. cerevisiae expressing PfHsp40, growth rescue, ATP luminescence; 0.68% of 340,000 active; growth rescue, % at 12.5 µM; in the data active = growth rescue above about 28%, passing the limit was not always enough;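 also: yeast W303a lacking pdr1 and pdr3 grown in galactose medium; growth measured after three days at 30 °C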
# PrP UTR inh = suppresses PrP 5' UTR mRNA reporter expression. cell-based PrP 5' UTR mRNA reporter, plate reader. inhibition, % (test concentration not listed). 0.35% of 340,000 active; in the data active = inhibition above about 52%; also: 0 = median of the neutral control wells
# ugtP null kill = growth inhibition of S. aureus ugtP deletion strain; S. aureus RN4220 ugtP deletion, OD600 growth, 16 h; growth inhibition, % (no concentration beside the values); 0.54% of 330,000 active; in the data active = growth inhibition above about 68%;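 also: plate controls were untreated wells for no effect and antibiotic for full effect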
# RN4220 kill = kills Staphylococcus aureus RN4220; S. aureus RN4220 growth, OD600, 16 h; 0.33% of 330,000 active; inhibition, % (concentration not given with the values); in the data active = inhibition above about 85%;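 also: plate controls were untreated cells for no effect and reference antibiotic for full effect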
# CCHF vOTU inh-1 = CCHFV vOTU protease inhibition; Pep-AMC fluorescence; AID 651958; 0.55% of 370,000 active; inhibition, % at 11.5 µM; also: 0% = vehicle wells with enzyme and 100% = no enzyme wells
# CCHF vOTU inh-2 = confirmation of CCHF virus vOTU protease inhibitors | shares compounds with CCHF vOTU inh-1 | Recombinant CCHFV vOTU, Pep-AMC fluorescence | inhibition, % at 11.5 µM | 17% of 1,900 active
# Active calls of the source: *; . = no result given. Rule as the data show it, unless noted: active = inhibition above about 30%; inactive = the rest.
SMILES,PrPC surface inh,PfHsp40 rescue,PrP UTR inh,ugtP null kill,RN4220 kill,CCHF vOTU inh-1,CCHF vOTU inh-2
O=C1C=C(O)c2cccc(O)c2C1=O,-11,1,-19,.,.,94*,16
CCCCCc1c(-c2ccc(Cl)cc2)ncn1CCc1ccccc1OC,11,.,.,.,.,37*,8
COc1ccc2sc(-c3ccccc3OC)c(-c3ccc(SC)cc3)c2c1,-6,.,.,.,.,2,.
O=C1N=C2SCCN2C1=Cc1ccccc1Cl,.,.,.,8,7,.,.
CCCCn1c(NS(=O)(=O)c2ccc(C)cc2)c(C(=O)OCC)c2nc3ccccc3nc21,4,-1,-21,.,.,95*,-98
O=C(Cc1ccc2c(c1)OCO2)NN=Cc1ccc([N+](=O)[O-])o1,-38,-1,-10,82,49,32*,0
C=CCNC(=S)Nc1ccc2nsnc2c1,-16,0,-31,.,.,-15,.
COC(=O)c1c(NC(=S)Nc2cc(OC)c(Cl)cc2OC)sc2c1CCCCC2,1,0,-15,14,-10,19,.
COc1cc(C(C)=NN2CCN(c3ccccc3OC)CC2)ccc1O,.,.,.,10,0,.,.
COc1cc(NC(=O)COC(=O)CNC(=O)c2ccc(Cl)cc2)c(C)cc1[N+](=O)[O-],-4,-1,5,2,1,-7,.
c1ccc(Cn2cc(CCOCc3ccccn3)c3ccccc32)cc1,8,.,.,.,.,32*,-9
Cn1c(-c2ccc3nc(N)sc3c2)nc2cc(N)ccc21,12,0,-36,11,14,34*,-38
CCOC(=O)C1=C(C)OC2(O)c3ccccc3C(=O)C12O (stereo not drawn),4,.,.,11,0,103*,19
COc1c2ccc(OCCC(C)=CC(=O)C=C(C)C)cc2nc2occc12,.,.,.,1,5,.,.
O=C1/C(=C/c2cccc(F)c2)SC(=S)N1NS(=O)(=O)c1ccccc1,-5,2,-22,1,35,15,.
CC[C@@]12C(=O)N(c3cccc(Br)c3)C(=O)N1C(c1cccc(C)c1)C1C(=O)N(Cc3ccccc3)C(=O)C12 (stereo partly drawn),.,.,.,-18,5,.,.
CC(C)(C)OC(=O)N1CCCC(C(=O)Nc2cccc(C(=O)NCCCCc3ccccc3)c2)C1 (stereo not drawn),13,5,-23,.,.,35*,-3
O=C(CSc1ccc(Cl)cc1)c1ccco1,.,0,-25,81,4,.,.
CCCOc1ccc(-c2nn(-c3ccccc3)cc2C=C2SC(N)=NC2=O)cc1,.,.,.,-1,11,.,.
NS(=O)(=O)c1ccc(NC(=O)COC(=O)c2ccc([N+](=O)[O-])s2)cc1,-20,-1,-5,51,76,74*,63*
O=C(CN1C(=O)NC2NC(=O)NC21)NN=Cc1ccccc1O (stereo not drawn),.,.,.,-4,7,.,.
Nc1ccc2c(O)cc(S(=O)(=O)O)cc2c1,-20,7,-21,3,3,52*,-40
COC(=O)c1ccc(-c2noc(CN(C)CCC3CCCCO3)n2)cc1 (stereo not drawn),-1,0,-23,13,8,12,.
CC(C)C[C@@H](CN1CCC[C@@H]1CN1C(=S)NC[C@@H]1Cc1ccc(O)cc1)N1C[C@H](Cc2ccc(O)cc2)N(CCc2ccccc2)C1=S,-12,.,.,.,.,30*,-22
Cc1cc(-c2n[nH]c(=S)n2N=Cc2cccc(O)c2)n[nH]1,.,.,.,4,4,.,.
SMILES,PrPC surface inh,PfHsp40 rescue,PrP UTR inh,ugtP null kill,RN4220 kill,CCHF vOTU inh-1,CCHF vOTU inh-2
COC(=O)C1=C(c2ccc(F)cc2F)CC2CCC1N2C(=O)N1CCC(O)CC1 (stereo not drawn),.,.,.,-3,4,.,.
COc1ccc(O)c(C(c2c(C)[nH][nH]c2=O)c2c(C)[nH][nH]c2=O)c1,-8,1,-19,.,.,84*,-15
Cn1nnnc1SCSc1nnnn1C,-4,-2,-6,2,4,-6,.
CC(C)C[C@@H](COCc1ccc(F)cc1)N1CCN(C(=O)c2cccc(C(F)(F)F)c2)CCC1=O,10,.,.,.,.,31*,8
CCCOC(=O)C1C2C=C[C@]3(CN(CC4CCCO4)C(=O)C13)O2 (stereo partly drawn),.,.,.,3,9,.,.
Cc1ccc(OCC(=O)Nc2ccc(CN3CCOCC3)cc2)cc1,-3,-1,7,-3,2,-1,.
CN(C)c1cc(C(F)(F)F)nc(-c2ccccn2)n1,0,-2,-7,15,6,0,.
Cc1cc(NS(C)(=O)=O)c(=O)n(Cc2cccc(C(F)(F)F)c2)c1,0,.,.,.,.,31*,-25
COC(=O)CCCC1=CC2=C(c3ccccc3)C(=O)C(C)(OC(=O)C3CCCC3)C(=O)C2=CN1C1CCCCC1 (stereo not drawn),-2,-1,-10,2,1,33*,22
CCOc1ccc2c(c1)C(C)=CC(C)(C)N2C(=O)Nc1ccccc1F,2,-2,-18,10,3,71*,-100
CC(=O)c1cccc(Nc2c3c(nc4ccccc24)CCC3)c1,18,0,38,-2,-1,4,.
COc1ccc(C(O)c2nc(-c3ccccc3C)cs2)cc1 (stereo not drawn),3,.,.,.,.,34*,4
O=C(N/N=C\c1c[nH]c2ccccc12)c1ccc(O)cc1,-6,-2,-48,.,.,32*,-5
O=C1C(=NO)CCc2ccccc21,-11,-1,-35,.,.,69*,82*
CCOC(=O)C1C2COc3cc(OC)ccc3C2N2C(=O)CN(CCc3c[nH]c4ccccc34)C(=O)[C@@]12C (stereo partly drawn),.,.,.,4,9,.,.
COc1ccc(S(=O)(=O)NCC(c2cccnc2)N2CCN(c3ccccc3)CC2)cc1C (stereo not drawn),1,0,4,19,26,8,.
COc1ccc(NC(=O)COc2cc(C)cc(C)c2)cc1S(=O)(=O)N1CCCCC1,9,1,-26,-9,-2,30*,-16
CCN(CC)C(=O)c1cccc(-c2csc(C(O)c3ccc(F)c(F)c3)n2)c1 (stereo not drawn),20,.,.,.,.,30*,8
O=C(Cc1ccccc1)Nc1ccc(NC(=O)c2ccccc2)nc1,4,0,-43,4,-5,33*,-18
C=C1CCN(C(CC(C)C)C(=O)N2CCCC2)S(=O)(=O)c2ccccc21 (stereo not drawn),.,.,.,-8,5,.,.
CCCCCCc1ccc(N2CC(CCCCC)C(CC(=O)NCc3ccccc3)C2=O)cc1 (stereo not drawn),.,.,.,-25,-5,.,.
CCCCCCSc1ccc(-c2nc3ccc(C)cn3c2NCCCC)cc1OC,8,.,.,.,.,9,.
Clc1cccc(-c2ccc(CNCc3ccccn3)o2)c1,-1,-2,-14,-1,0,-5,.
C=CCn1c(COc2ccc(C)cc2)nnc1SCC(=O)c1ccc(-c2ccccc2)cc1,7,.,.,.,.,30*,19
CCCc1cc(C(N)=O)c(NC(=O)c2ccoc2C)s1,10,9,0,-21,2,3,.
Nc1nc(NC(=O)c2ccccc2)nn1-c1ccccc1,-7,-1,-38,6,6,1,.
